From PubChem
Gli-Sufu antag: blocks Gli-Sufu signaling in a luciferase reporter. Sufu-KO-LIGHT fibroblasts, Gli luciferase reporter luminescence. inhibition, % at 5 µM. 340,000 tested, 0.74% active. AID 588413;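 active = inhibition above about 55%, limit read from the data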;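 note: 0% = DMSO-treated cells and 100% = wells with medium but no cells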
CSC inhib: blocks cancer stem cells. cancer stem cell-like cells viability, luminescence. inhibition, % at 7.5 µM. 300,000 tested, 1.1% active. AID 2717; in the data active = inhibition above about 75%; inconclusive = no clear call, values can overlap the other calls; tested in HMLE shEcad cells
Mdm2 MdmX PPI: human Mdm2/MdmX binding inhibition. SaOS-2 split-luciferase Mdm2/MdmX complementation, luminescence. inhibition, % at 8 µM. 330,000 tested, 3% active;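 active = inhibition of at least 50% at 8 µM in the primary screen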
Target sequence (O15151 whole entry, looked up): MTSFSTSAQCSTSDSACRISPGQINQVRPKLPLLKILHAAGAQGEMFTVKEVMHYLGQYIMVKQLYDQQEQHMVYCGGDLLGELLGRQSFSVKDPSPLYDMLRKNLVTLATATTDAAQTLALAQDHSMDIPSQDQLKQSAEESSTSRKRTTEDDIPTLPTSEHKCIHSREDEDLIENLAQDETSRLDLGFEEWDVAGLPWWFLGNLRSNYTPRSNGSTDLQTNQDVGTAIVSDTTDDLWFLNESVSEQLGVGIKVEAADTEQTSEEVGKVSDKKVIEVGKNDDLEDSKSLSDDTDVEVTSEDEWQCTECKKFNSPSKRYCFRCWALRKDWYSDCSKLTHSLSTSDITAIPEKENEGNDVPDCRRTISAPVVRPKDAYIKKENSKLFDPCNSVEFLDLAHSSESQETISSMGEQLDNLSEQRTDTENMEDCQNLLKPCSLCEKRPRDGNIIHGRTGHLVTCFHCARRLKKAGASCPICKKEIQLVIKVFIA
Target sequence (Q00987 whole entry, looked up): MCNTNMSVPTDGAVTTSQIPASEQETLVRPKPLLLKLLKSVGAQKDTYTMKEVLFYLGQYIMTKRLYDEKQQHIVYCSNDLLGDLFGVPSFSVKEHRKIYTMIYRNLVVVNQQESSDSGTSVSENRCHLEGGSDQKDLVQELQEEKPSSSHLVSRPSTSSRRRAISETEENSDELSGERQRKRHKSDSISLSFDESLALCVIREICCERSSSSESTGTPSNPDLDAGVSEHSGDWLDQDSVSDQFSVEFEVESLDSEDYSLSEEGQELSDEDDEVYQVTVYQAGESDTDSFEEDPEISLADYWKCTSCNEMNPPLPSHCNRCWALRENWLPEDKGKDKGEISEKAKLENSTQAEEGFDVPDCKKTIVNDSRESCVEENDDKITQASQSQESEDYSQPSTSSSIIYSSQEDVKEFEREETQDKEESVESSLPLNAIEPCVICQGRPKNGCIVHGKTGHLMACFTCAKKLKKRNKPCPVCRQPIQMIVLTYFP
aSyn 5UTR inh: MLPCN primary screen, SNCA 5' untranslated region | alpha-synuclein 5'UTR reporter, inhibitor activity | inhibition, % (tested at 7.5 µM) | 300,000 tested, 0.82% active | AID 1813; in the data active = inhibition above about 60%; inconclusive = no clear call, values can overlap the other calls;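 note: H4 neuroglioblastoma cells stably carrying SNCA 5'UTR luciferase fusion; 0% = DMSO wells and 100% = positive control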
Jurkat NFkB inh: inhibitors of the PMA/ionomycin-induced NF-kB reporter in Jurkat cells. PMA/ionomycin-induced NF-kB luciferase reporter, luminescence. inhibition, % at 4 µM. 330,000 tested, 0.53% active. AID 435003; in the data active = inhibition above about 50%
697 NFkB inh: lowers PMA/ionomycin-induced NF-kB signal in 697 B cells | AID 435022 | inhibition, % at 4 µM | 697 B-cell NF-kB luciferase reporter, 16 h | 330,000 tested, 0.33% active; in the data active = inhibition above about 35%
Mdm2-MdmX conf: confirmation of human Mdm2/MdmX interaction inhibitors | Mdm2-MdmX binding, luminescent assay | shares compounds with Mdm2 MdmX PPI | inhibition, % at 8 µM | 10,000 tested, 55% active; in the data active = inhibition above about 40%
Full FLuc ctr: full-length luciferase inhibition in Mdm2/MdmX counter-screen | 6,200 tested, 77% active | inhibition, % at 8 µM | shares compounds with Mdm2 MdmX PPI | SaOS-2 full-length luciferase counterscreen, luminescence;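 active = mean inhibition at 8 µM reaching about 37%, which flags the compound as non-specific, limit read from the data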;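 note: p53-null SaOS-2 cells with luciferase driven by a doxycycline-inducible promoter; compound on cells about two nights before reading with doxycycline added after day one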
An asterisk follows results filed as active; ? = inconclusive; . = not tested or not shown; + = active, no number. Most compounds without a hit are left out; they make up all but 4.5% or so of the library.

SMILES	Gli-Sufu antag	CSC inhib	Mdm2 MdmX PPI	aSyn 5UTR inh	Jurkat NFkB inh	697 NFkB inh	Mdm2-MdmX conf	others
O=C(NC1CCSC1=O)C1CC(=O)N(c2ccc(F)cc2)C1 (centres undefined)	22.4	.	23.2	8.3	-11.1	14.8	.
COc1cc2ncc(S(=O)(=O)c3ccccc3)c(N3CCCC(C)C3)c2cc1OC (centres undefined)	17.8	8.7	50.9*	36.1	7.1	-4.4	17.9
C=CC[C@H](CC(=O)N(CCO)Cc1ccccc1)C(=O)N[C@H](COC(=O)[C@@H](CC=C)Cc1ccc(F)cc1)Cc1c[nH]c2ccccc12	20.2	7.9	85.9*	.	-7.7	4.0	37.8	Full FLuc ctr=71.2*
CCc1nn(CC(=O)NC2CCN(Cc3ccccc3)CC2)c(=O)c2cc3cc(F)ccc3n12	25.7	5.0	58.0*	23.7	20.4	4.2	20.4
O=C(NCc1ccccc1)c1nccnc1CO	11.1	-10.4	4.8	2.7	0.4	11.9	.
c1ccc(-c2nnc(CN3CCCc4ccccc43)o2)cc1	-4.1	-2.5	-16.3	-19.5	7.5	0.3	.
Cc1nccn1CCOc1ccccc1Cl	.	.	3.4	19.1	-7.9	-10.9	.
CCn1ncc(/C=N/N=C2\CCC3C4CCc5cc(O)ccc5C4CCC23C)c1C (centres undefined)	-0.2	58.0	50.7*	-4.1	13.2	-15.8	-2.8
C/C(=N\NC(=O)c1nn(C)cc1Br)c1cccc(NC(=O)C2CCCC2)c1	-15.8	-7.0	20.3	-61.1	-16.4	1.1	.
CC[C@H](CO)Nc1nc(Nc2cccc(Cl)c2)c2ncn(C(C)C)c2n1	44.8	81.5*	90.3*	?	1.4	-54.2	71.4*	Full FLuc ctr=39.8*
COc1cc2c(cc1OC)CN(C(=O)C1CCN(S(=O)(=O)c3ccccc3F)CC1)CC2	37.5	9.2	11.3	-10.3	5.6	-4.0	.
COC(=O)c1c(NC(=O)COc2ccc(Cl)cc2)sc2c1CC(C)(C)NC2(C)C	22.8	10.1	94.9*	82.9*	27.8	-1.0	98.8*	Full FLuc ctr=-0.4
O=C(Nc1ncc(Cc2cccc(C(F)(F)F)c2)s1)C1CCCO1 (centres undefined)	-12.2	16.7	-7.8	-50.6	-8.5	-3.8	.
O=C(Nc1cccc2ncccc12)c1ccc(-c2ccc(Br)cc2)o1	-2.8	-2.7	22.4	-79.2	7.7	-33.5	.
Cc1ccc(S(=O)(=O)NCCOc2nc(N(C)C)nc(N(C)C)n2)cc1	-0.5	-14.2	-2.1	13.9	-5.1	1.4	.
CCC(C)N(C(=O)COC(=O)COc1c(C)cc(C)cc1C)C1CCS(=O)(=O)C1 (centres undefined)	-9.3	-10.1	-9.8	3.1	4.7	9.3	.
COc1cc(NC(=O)c2cccc3c2C(=O)N(C2CCCCC2)C3)cc(OC)c1OC	37.3	8.1	78.0*	6.3	9.2	13.8	42.9*	Full FLuc ctr=61.4*
Cc1ccccc1NC(=O)Cn1cnc2c(oc3ccccc32)c1=O	-10.3	-4.6	-1.7	24.2	-5.0	-4.5	.
CCc1ccc(Nc2nc(N)nc(CSc3nnnn3-c3ccccc3)n2)cc1	-5.8	23.3	59.5*	-5.2	-4.4	-17.0	62.5*	Full FLuc ctr=47.7*
O=C(N/N=C/c1coc2ccc(Cl)cc2c1=O)c1ccc(O)cc1	-4.6	-0.4	38.0	-19.7	11.7	23.9	.
O=C(O)Cc1ccc(O)c(O)c1	-5.1	-5.6	7.8	6.3	8.9	4.3	.
Cc1cccc(C(=O)NC(=S)NCc2cccnc2)c1	3.3	-10.5	-15.6	-1.0	2.3	-2.8	.
Cc1ccc(C(=O)Nc2ccc(Cl)cc2C(F)(F)F)c(Cl)c1	-31.4	-1.2	-26.6	-101.1	-20.4	-21.8	.
Cc1cc(C(=O)Nc2ccc(Cl)cc2)c(C)n1-c1ccccc1	69.5*	45.9	88.8*	86.6*	37.1	-81.2	89.0*	Full FLuc ctr=30.6
O=C(Nc1ccccc1)/C(=C/c1ccc([N+](=O)[O-])cc1)NC(=O)c1ccco1	12.4	6.9	67.4*	9.7	12.0	-0.9	6.2
SMILES	Gli-Sufu antag	CSC inhib	Mdm2 MdmX PPI	aSyn 5UTR inh	Jurkat NFkB inh	697 NFkB inh	Mdm2-MdmX conf	others
O=C(/C=C/c1cccs1)c1cc(Br)ccc1OC(=O)N1CCOCC1	-4.0	-9.8	53.0*	-21.4	4.9	-1.9	17.3
CC1=CC(C)[C@H](/C=N/n2c(=O)[nH]c3c([nH]c4ccc(Br)cc43)c2=O)C(C)C1 (some centres undefined)	4.4	+	97.7*	19.3	23.1	11.2	18.4
CCN1C(=O)c2cccc3c(NS(=O)(=O)c4ccc(NC(C)=O)cc4)ccc1c23	7.3	-14.2	43.6	16.9	0.8	29.5	.
COC(=O)c1[nH]c2ccc(C)cc2c1NC(=O)C(C)N1CCN(C2CCCCC2)CC1 (centres undefined)	-0.7	-9.6	53.4*	5.1	-13.4	-2.6	31.0
COc1ccc(C2=Nn3c(nnc3-c3cc(C)[nH]n3)SC2)cc1	12.2	-7.8	59.6*	38.1	10.8	28.6	40.9*	Full FLuc ctr=100.2*
COc1ccc([C@@H]2[C@@H]3C(=O)N(C(C)(C)C)C(=O)[C@@H]3[C@]3(CC(C)C)C(=O)N(c4ccccc4)C(=O)N23)cc1	-5.5	-4.8	2.8	-9.8	-24.3	3.4	.
Cn1c(-c2ccc(F)cc2)cc2onc(-c3c(F)cccc3Cl)c2c1=O	-153.7	-3.2	-178.4	.	-8.8	-165.1	.
FC(F)(F)c1cccc(NC(=S)N(CCCN2CCCC2)Cc2cccn2Cc2ccc(Cl)cc2)c1	-4.0	130.0*	95.7*	-1.4	-3.1	6.5	53.6*	Full FLuc ctr=30.3
O=S(=O)(C(=CNc1ccccc1)S(=O)(=O)c1ccccc1)c1ccccc1	-9.5	-4.3	8.4	-37.7	11.9	-2.7	.
Cn1nc(C(F)(F)F)c2cc(C(=O)Nc3ccc(C(F)(F)F)cc3)sc21	19.2	71.8	60.9*	-10.8	7.1	-6.0	12.2
CN1CCN(CCCNC(=O)c2ccc(/C=C3\Oc4ccccc4N(Cc4ccccc4F)C3=O)cc2)CC1	1.9	13.5	92.4*	-3.9	-20.6	-29.1	11.7
COc1cc(N/N=C(\C)c2ccc(O)c(C)c2)nc(-c2ccccc2)n1	-3.5	109.8*	87.1*	21.9	3.7	-27.9	66.0*	Full FLuc ctr=111.5*
c1ccc(CCc2nn3c(-c4ccncc4)nnc3s2)cc1	-7.7	.	68.7*	30.8	7.3	-1.0	58.9*	Full FLuc ctr=33.7
Oc1c(C(c2ccccn2)N2CCC(Cc3ccccc3)CC2)cc(Cl)c2cccnc12 (centres undefined)	21.1	.	55.7*	-28.4	-4.5	-20.9	38.0	Full FLuc ctr=33.2
COc1ccc(C(CC(=O)c2ccccc2)CC(=O)c2ccccc2)cc1	-7.3	-7.9	2.3	13.8	-7.3	10.4	.
